Several values for one entry are separate records, joined by “and”; a condition that tells them apart may be missing. Equal values may be shown once. The campaign covered roughly 360,000 compounds. About 11,000 (3.1%) were called active. Cut-off read from the data, not from the text of the source: active = activity change below about -30%; inactive = the rest. Shown is part of a subset that was picked to be rich in actives.
The compounds below were run against D(1A) dopamine receptor (Homo sapiens) (UniProt P21728) (assay: Antagonist of Human D 1 Dopamine Receptor: qHTS). Conditions: HEK293 TREx D1 cells, calcium flux, dopamine EC80; at 10 µM; stronger effect = lower value.
Procedure, shortened: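 Cells carrying a force-coupled, tetracycline-inducible human D1 receptor report calcium flux. Each well gets a 10 s baseline, compound with 180 s monitoring, then an EC80 dopamine stimulus with a second 180 s kinetic read.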
% is set by controls: 0 for no effect and ±100 for the full control effect.

D(1A) dopamine receptor (Homo sapiens), sequence (P21728 whole entry, looked up): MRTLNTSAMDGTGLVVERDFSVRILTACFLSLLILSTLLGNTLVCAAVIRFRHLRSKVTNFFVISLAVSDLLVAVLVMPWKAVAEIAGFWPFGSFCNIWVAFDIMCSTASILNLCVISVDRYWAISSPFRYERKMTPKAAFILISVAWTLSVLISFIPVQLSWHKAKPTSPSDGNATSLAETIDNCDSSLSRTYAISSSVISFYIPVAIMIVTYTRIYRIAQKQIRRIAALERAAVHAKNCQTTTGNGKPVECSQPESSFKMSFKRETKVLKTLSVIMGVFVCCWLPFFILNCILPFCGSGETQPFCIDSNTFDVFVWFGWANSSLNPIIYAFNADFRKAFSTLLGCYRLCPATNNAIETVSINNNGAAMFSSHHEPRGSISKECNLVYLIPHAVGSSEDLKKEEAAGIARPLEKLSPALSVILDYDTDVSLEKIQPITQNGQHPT

Activity change, negative = inhibition, active:
C#CCOCCOCCOCCNc1nc(N2CCN(C(=O)[C@H](CCC(=O)O)n3cc(C(N)CO)nn3)CC2)nc(N2CCN(C(=O)[C@H](CCCCN)n3cc(C(N)[C@H](C)CC)nn3)CC2)n1 (stereo partly drawn) -39.7%, O=C(CC(O)(C(F)(F)F)C(F)(F)F)Nc1ccc(Cl)c(Cl)c1 -45.8%, Cc1ccc(S(=O)(=O)c2c(Nc3cccc(Cl)c3)sc(C(=O)c3ccc4c(c3)OCO4)c2N)cc1 -41.6%, Fc1ccccc1CNC(=S)Nc1ccc(Cl)cc1 -38.1%

Activity change, negative = inhibition, inactive:
CC(=O)N1CCc2cc(Br)cc(S(=O)(=O)CCC(=O)NCCc3ccc(Cl)cc3)c21 -8.71%, Cc1ccc(S(=O)(=O)N2CCCC(C(=O)N3CCN(C)CC3)C2)cc1 (stereo not drawn) 10.2%, Cn1c(=O)cc(OCC(=O)N2CCN(c3ccccc3)CC2)c2ccccc21 -4.64%, Cc1ccc(OCC(=O)OCc2cc(=O)n3nc(C4CC4)sc3n2)cc1C 5.56%, COc1ccc(OCc2ccc(-c3nc(C#N)c(N4CCN(c5ccccc5)CC4)o3)o2)cc1 -27.6%, Cc1cccc(CNS(=O)(=O)c2ccc(-c3cnc(C4CC4)o3)cc2)c1 -9.2% and -2.23%, Cc1ccc2onc(CC(=O)N3CCN(c4ccc(Cl)cc4)CC3)c2c1 -0.0287%, O=C(Cc1ccc(S(=O)(=O)N2CCOCC2)s1)NCCC(c1ccccc1)c1ccccc1 2.72%, O=C(c1ccc(Cl)cc1)n1nc(-c2cccnc2)nc1NCc1ccc(F)cc1 -16.2%, Cc1ccccc1CSc1nc(-c2ccccc2)nc2c1Cc1c(CO)cnc(C)c1O2 -5.66%, Cc1ccc(C(=O)N2CCN(S(=O)(=O)N3CCOCC3)CC2)cc1 -3.63%, Cc1sc(C2C(C#N)=C(N)N(c3cccc(Cl)c3)C3=C2C(=O)CCC3)cc1CN1CCOCC1 (stereo not drawn) -16.8%, Cc1nc(CNS(=O)(=O)c2cc([N+](=O)[O-])ccc2C)cs1 8.15%, CC(=O)c1sc(NC(=O)CCN2C(=O)C3CC=CCC3C2=O)nc1-c1ccccc1 (stereo not drawn) 2.17%, CN(C)CCCN1C(=O)CSC1c1ccc([N+](=O)[O-])cc1 (stereo not drawn) 26.5%, Cc1nc2c(-c3ccccc3)c(C)nn2c(C)c1CCC(=O)NCCc1ccccc1 -7.07%, N#CCC(=O)N/N=C/c1cn(Cc2ccc3ccccc3c2)c2ccccc12 16.1%, CCCCN1C(=O)c2[nH]nc(-c3ccccc3O)c2C1c1cccc(OCc2ccccc2)c1 (stereo not drawn) 6.88%, O=C(NCCOc1cccnc1)c1ccc(OC2CCN(Cc3ccccn3)CC2)cc1 -0.574%
